Inconclusive results are not listed. Calls of active or inactive are those of the source. Calls come from the whole dose curve; as a rule, active = well fitted inhibition curve with a large enough effect; inconclusive = small, poorly fitted or top-dose-only effect; inactive = flat fitted curve, though single readings scatter. Non-standard residues stand in square brackets, D forms with d. Residues, ends and D or L forms follow the SMILES beside them. Dolaproine = CO[C@@H]([C@@H]1CCCN1)[C@@H](C)C(=O)O; Dil = CC[C@H](C)[C@H](NC)[C@@H](CC(=O)O)OC; NMeV = CN[C@H](C(=O)O)C(C)C

A short description of the test: Identification of antibody-drug conjugate (ADC) payloads which are substrates of ATP-binding cassette drug efflux transporters: ABCB1-HEK293-MDR-19 cell line with tariquidar. The following applies: HEK293 ABCB1 (MDR-19) + tariquidar, CellTiter-Glo viability, 48 h. An excerpt:
Antibody-drug conjugates (ADCs) feature an antibody recognizing a specific protein joined to a potent toxic payload. Numerous antibody-drug conjugates have received FDA approval; however, clinical resistance arises. Resistance mechanisms include decreased expression or mutation of the antibody target, impaired payload release, or increased expression of ATP-binding cassette (ABC) efflux transporters associated with multidrug resistance. We therefore sought to characterize the interaction of ABC multidrug transporters with ADC payloads. We performed a high-throughput screen with 27 common ADC payloads using cells lines expressing ABC transporters P-glycoprotein (P-gp, encoded by ABCB1) or ABCG2 (encoded by ABCG2). Confirmatory assays were also performed using cells transfected to express P-gp, ABCG2, or MRP1 (encoded by ABCC1). Several commonly used ADC payloads were substrates of P-gp, including calicheamicin gamma1, monomethyl auristatin E, DM1, and DM4. All the pyrrolobenzodiazepines tested - SJG136, SGD-1882, SG2057, and SG3199 - were substrates of P-gp, ABCG2, and MRP1. […] These findings highlight the risk of transporter-mediated resistance with certain ADC payloads and underscore the importance of selecting payloads that evade ABC transporter recognition in future ADC development.
HEK-293 cells were transfected with empty vector (pcDNA) or vector containing the human ABCB1 (MDR-19), ABCG2 (R-5), or ABCC1 gene (MRP1) and were maintained in EMEM with 2 mg/mL G418 added to maintain transporter expression. The HeLa derivative KB-3-1 and the P-gp overexpressing KB-8-5-11 subline were maintained in DMEM; KB-8-5-11 additionally received 100 ng/mL colchicine. H460 parental cells were obtained from the Division of Cancer Treatment and Diagnosis Tumor Repository, National Cancer Institute at Frederick, MD and were cultured in RPMI. The ABCG2 expressing subline H460 MX20 was generated by selecting H460 cells in 20 nM mitoxantrone. Media in all cases was supplemented with 10% FBS and 1% penicillin-streptomycin. We explored 27 common ADC payloads, in two orthogonal, paired cell line sets-a drug selected and transfected set for each transporter--to identify substrates of the ABC transporters P-gp and ABCG2. Compounds were sourced from Levena Biopharma (San Diego, CA), Selleck Chem (Houston, TX), ChemieTek (Indianapolis, IN), or Microsource Discovery Systems (Gaylordsville, CT). Screening was performed as previously described. Briefly, cells were plated at a density of 500 cells/well in 1536 well plates with compounds added using a 1536-head pin tool (Kalypsys, San Diego CA). Cells were incubated with cytotoxic drugs and processed with CellTiter Glo reagent (Promega, Madison, WI) to determine viability after 48 hours. P-gp substrates were identified by comparing compound activity between paired sets of low-expressing (sensitive) and over-expressing (resistant) cell lines.
A general note: In ATP-based viability assays light output follows the ATP content of the culture.
For the compound `COc1cccc2c1C(=O)c1c(O)c3c(c(O)c1C2=O)C[C@@](O)(C(=O)CO)C[C@@H]3O[C@H]1C[C@H]2[C@H](O[C@@H]3[C@@H](OC)OCCN32)[C@H](C)O1`, the Potency was 0.0265 nM (active).
Regarding `CCc1c2c(nc3ccc(O)cc13)-c1cc3c(c(=O)n1C2)COC(=O)[C@]3(O)CC`, the Potency was 4.2 nM (active).
On to `COC(=O)c1cc2c3c(cc(O)c2[nH]1)N(C(=O)c1cc2cc(OC)c(OC)c(OC)c2[nH]1)CC3CCl` (stereo unspecified), for which the Potency is 0.7 nM (active).
Consider `CC(C)(C)OC(=O)Nc1ccc2[nH]c(C(=O)N3C[C@@H](CCl)c4c3cc(O)c3ccccc43)cc2c1`, for which the Potency is 11.8 nM (active).
The result for `CN(C)CCOc1ccc2[nH]c(C(=O)N3C[C@@H](CCl)c4c3cc(O)c3ccccc43)cc2c1` reads 0.5 nM (active).
In the case of `COc1cc2cc(c1Cl)N(C)C(=O)C[C@H](O)[C@]1(C)O[C@H]1[C@H](C)C1C[C@@](O)(NC(=O)O1)[C@H](OC)/C=C/C=C(\C)C2` it was 2650 nM (active); in that of `CCN(C(C)=O)[C@H]1CO[C@@H](O[C@H]2[C@H](O[C@H]3C#C/C=C\C#C[C@]4(O)CC(=O)C(NC(=O)OC)=C3/C4=C\CSSSC)O[C@H](C)[C@@H](NO[C@H]3C[C@H](O)[C@H](SC(=O)c4c(C)c(I)c(O[C@@H]5O[C@@H](C)[C@H](O)[C@@H](OC)[C@H]5O)c(OC)c4OC)[C@@H](C)O3)[C@@H]2O)C[C@@H]1OC`, 1.2 nM (active).
The result for `Cc1nc(Nc2ncc(C(=O)Nc3c(C)cccc3Cl)s2)cc(N2CCN(CCO)CC2)n1` reads 13300 nM (active); that for `COc1cccc2c1C(=O)c1c(O)c3c(c(O)c1C2=O)C[C@@](O)(C(=O)CO)C[C@@H]3O[C@H]1C[C@H](N)[C@H](O)[C@H](C)O1`, 33.4 nM (active).
In the case of `CC[C@H](C)[C@@H]([C@@H](CC(=O)N1CCC[C@H]1[C@H](OC)[C@@H](C)C(=O)N[C@@H](Cc1ccccc1)C(=O)O)OC)N(C)C(=O)[C@@H](NC(=O)[C@@H](NC)C(C)C)C(C)C` (H-[NMeV]V[Dil][Dolaproine]F-OH), the Potency was 529 nM (active).
The result for `CCN[C@H]1CO[C@@H](O[C@H]2[C@H](O[C@H]3C#C/C=C\C#C[C@]4(O)CC(=O)C(NC(=O)OC)=C3/C4=C\CSSSC)O[C@H](C)[C@@H](NO[C@H]3C[C@H](O)[C@H](SC(=O)c4c(C)c(I)c(O[C@@H]5O[C@@H](C)[C@H](O)[C@@H](OC)[C@H]5O)c(OC)c4OC)[C@@H](C)O3)[C@@H]2O)C[C@@H]1OC` reads 0.1 nM (active).

The values are drawn from PubChem BioAssay AID2061317 (National Center for Advancing Translational Sciences (NCATS), 2025).
